{
  "source": "PubChem BioAssay (NCI)",
  "note": "About 79,000 compounds went through this panel and 15% of them were active in at least one assay; those are over-represented in the sample as a whole. Values without a mark were called inactive. Activity calls are given as the source filed them. No stated cut-off is given here; in the data, active means growth inhibition above about 70%; inactive means the rest.",
  "data": [
    {"test": "NCI Yeast Anticancer Drug Screen. Data for the mlh1 rad18 strain (AID 175)", "details": "S. cerevisiae mlh1 rad18 strain growth inhibition; at 50.0 µM (retest, dose inferred, filed as 5.0); hits give high values", "how_it_was_run": "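In this whole-cell yeast screen, a strain with altered DNA damage repair is challenged with compound, and its growth is measured against matched vehicle-treated controls.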", "values": [
      {"smiles": "CCC/C(Cl)=N\\OC(=O)Nc1cccc(C(F)(F)F)c1", "growth inhibition": "99% (active)"},
      {"smiles": "[O-][n+]1c2ccc(O)cc2nc2ccc(Cl)cc21", "growth inhibition": "53%"},
      {"smiles": "Clc1ccccc1C1OC1c1ccccc1Cl", "note": "(centres undefined)", "growth inhibition": "100% (active)"},
      {"smiles": "c1ccc2c(c1)c1ncccc1c1nccnc21", "growth inhibition": "-73%"},
      {"smiles": "CC(=O)Nc1ccc2c(c1)C(=Nc1ccc(C(=O)O)cc1)c1ccccc1-2", "growth inhibition": "73% (active)"},
      {"smiles": "COc1ccc(OC)c2cc3ccccc3cc12", "growth inhibition": "81% (active)"},
      {"smiles": "COc1cc(C2c3cc4c(cc3OC(NNc3ccccc3)C2C)OCO4)cc(OC)c1OC", "note": "(centres undefined)", "growth inhibition": "94% (active)"},
      {"smiles": "O=C1c2cc([N+](=O)[O-])ccc2-c2cccc(F)c21", "growth inhibition": "64%"},
      {"smiles": "CCCCCCCCCCCC(=O)N(C)C", "growth inhibition": "94% (active)"},
      {"smiles": "CCCCCCCCCCCC1=C(O)C(=O)C=C(O)C1=O", "growth inhibition": "90% (active)"},
      {"smiles": "Cc1ccc(CSC(N)=Nc2ccccc2)cc1C", "growth inhibition": "41%"},
      {"smiles": "CCCCCCCCCCC1CCC(=O)O1", "note": "(centres undefined)", "growth inhibition": "69%"},
      {"smiles": "O=[N+]([O-])c1cc(CCl)ccc1CCl", "growth inhibition": "99% (active)"},
      {"smiles": "Nc1ccc2c(c1)C(=O)c1cccc(N)c1C2=O", "growth inhibition": "93% (active)"},
      {"smiles": "CCCCCCCCCCNC(=O)OCC", "growth inhibition": "68%"},
      {"smiles": "CC1=C(C)Cc2c(O)ccc(O)c2C1", "growth inhibition": "99% (active)"},
      {"smiles": "COc1ccc2c(c1)C(=O)c1ccccc1C2", "growth inhibition": "31%"},
      {"smiles": "CCC(=O)OCCn1c2nc(=O)[nH]c(=O)c-2nc2cc(C)c(C)cc21", "growth inhibition": "29%"},
      {"smiles": "O=C(OCCN1CCCCCC1)C(c1ccsc1)C1CCCCC1", "note": "(centres undefined)", "growth inhibition": "33%"},
      {"smiles": "Oc1c(Br)cc(Br)cc1C1CCCCC1", "growth inhibition": "100% (active)"},
      {"smiles": "CC1(C)[C@@H]2CC[C@]1(C)[C@H](OC(=O)CSC#N)C2", "growth inhibition": "98% (active)"},
      {"smiles": "S=C(N/N=C(/c1ccccc1)c1ccccn1)N1CCCCCC1", "growth inhibition": "97% (active)"},
      {"smiles": "Cc1ccc2[nH]c3c(C)c4cc[n+](C)cc4c(C)c3c2c1", "growth inhibition": "72% (active)"},
      {"smiles": "CNC(=O)OCc1c(COC(=O)NC)c(-c2ccc(-c3ccccc3)cc2)n(C)c1C", "growth inhibition": "75% (active)"},
      {"smiles": "COc1ccccc1/C=C1\\Sc2scc(-c3cccc([N+](=O)[O-])c3)[n+]2C1=O", "growth inhibition": "96% (active)"},
      {"smiles": "O=[N+]([O-])c1ccc2c(c1)C(N1CCN(CCO)CC1)Cc1ccc(F)cc1S2", "note": "(centres undefined)", "growth inhibition": "-13%"},
      {"smiles": "Cc1ccc(CCC2=CCCc3c2ccc2ccccc32)cc1", "growth inhibition": "16%"},
      {"smiles": "O=[N+]([O-])c1cccc2nccc(NCCCO)c12", "growth inhibition": "91% (active)"},
      {"smiles": "Cc1ccc(-n2cc(-c3ccc(Cl)cc3)c(C#N)c2N)cc1", "growth inhibition": "55%"},
      {"smiles": "Cc1ccc(S/N=C\\c2ccccc2O)cc1", "growth inhibition": "31%"},
      {"smiles": "O=C(O)C1OC1(c1cccc(Cl)c1)c1ccccc1Cl", "note": "(centres undefined)", "growth inhibition": "53%"},
      {"smiles": "NC(=S)N/N=C\\c1nccc2ccccc12", "growth inhibition": "96% (active)"},
      {"smiles": "Clc1cccc(C(Nc2nncs2)Nc2nncs2)c1Cl", "growth inhibition": "57%"},
      {"smiles": "O=C(OCC=C1CCCC1)c1cc([N+](=O)[O-])cc([N+](=O)[O-])c1", "growth inhibition": "94% (active)"},
      {"smiles": "O=C(Nc1ccccc1)C(=O)C(C(=O)c1ccccc1)C(c1ccccc1)c1ccccc1", "note": "(centres undefined)", "growth inhibition": "74% (active)"},
      {"smiles": "N#CN1C2CCC1CC(=O)C2", "growth inhibition": "100% (active)"},
      {"smiles": "COc1ccccc1C(=O)OCC1CCCN2CCCCC12", "note": "(centres undefined)", "growth inhibition": "99% (active)"},
      {"smiles": "CCNc1nnc(CSc2nc(-c3ccccc3)c(-c3ccccc3)[nH]2)s1", "growth inhibition": "93% (active)"},
      {"smiles": "O=C1c2ccccc2-c2n[nH]c3cccc1c23", "growth inhibition": "100% (active)"}
    ]}
  ]
}
